Measurements: PubChem BioAssay (NCI)
The panel holds about 79,000 compounds, 15% with a hit somewhere; the sample as a whole holds those more often. Values without a mark were called inactive. The source made the active and inactive calls. No stated cut-off is given here; in the data, active means growth inhibition above about 70%; inactive means the rest.

Assays:
[1] = NCI Yeast Anticancer Drug Screen. Data for the rad50 strain (AID 155);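 further: 0% = growth of vehicle-only cultures of the same strain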; conditions: S. cerevisiae rad50 strain growth inhibition, active compounds read high
Summary of the method: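 Vehicle-treated cultures provide the reference for the growth inhibition reported for compound-exposed, repair-deficient yeast.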

[2] = NCI Yeast Anticancer Drug Screen. Data for the mec2-1 strain (AID 157); conditions: S. cerevisiae mec2-1 strain, active compounds read high
Summary of the method: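 Using mec2-1 yeast: add compound, measure growth, express inhibition versus vehicle-treated cultures.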

[3] = NCI Yeast Anticancer Drug Screen. Data for the sgs1 mgt1 strain (AID 161);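 further: 0% = growth of cultures given vehicle only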; conditions: S. cerevisiae sgs1 mgt1 strain, active compounds read high
Summary of the method: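 Growth of a repair-deficient yeast mutant was monitored after compound treatment and expressed as inhibition relative to vehicle-treated cultures.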

[4] = NCI Yeast Anticancer Drug Screen. Data for the cln2 rad14 strain (AID 165);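 further: 0% = growth equal to vehicle treated cultures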; conditions: S. cerevisiae cln2 rad14 strain, active compounds read high
Summary of the method: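 Yeast strain cln2 rad14, bearing defects in cell cycle control and DNA repair, serves as the test system; values reflect growth inhibition compared with vehicle.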

[5] = NCI Yeast Anticancer Drug Screen. Data for the bub3 strain (AID 167); conditions: S. cerevisiae bub3 mutant strain, active compounds read high
Summary of the method: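 Mutant yeast screening strain plus compound; vehicle-treated cultures serve as the 0% inhibition reference.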

[6] = NCI Yeast Anticancer Drug Screen. Data for the mlh1 rad18 strain (AID 175); conditions: S. cerevisiae mlh1 rad18 strain growth inhibition, active compounds read high
Summary of the method: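 Steps: expose repair-defective yeast to compound; measure growth; express inhibition against vehicle-treated controls.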

[7] = at 5.0 µM (retest, dose inferred, filed as 0.5)
[8] = at 50.0 µM (retest, dose inferred, filed as 5.0)

SMILES	growth inhibition [1, 7]	growth inhibition [1, 8]	growth inhibition ([1]; at 50.0 µM)	growth inhibition [2, 7]	growth inhibition [2, 8]	growth inhibition ([2]; at 50.0 µM)	growth inhibition [3, 7]	growth inhibition [3, 8]	growth inhibition ([3]; at 50.0 µM)	growth inhibition [4, 7]	growth inhibition [4, 8]	growth inhibition ([4]; at 50.0 µM)	growth inhibition [5, 7]	growth inhibition [5, 8]	growth inhibition ([5]; at 50.0 µM)	growth inhibition [6, 7]	growth inhibition [6, 8]	growth inhibition ([6]; at 50.0 µM)
CCS/C(SC)=C(/c1ccccc1)[P+](c1ccccc1)(c1ccccc1)c1ccccc1	98% (active)	99% (active)	90.6% (active)	99% (active)	100% (active)	94.3% (active)	99% (active)	99% (active)	91.6% (active)	98% (active)	99% (active)	91.5% (active)	99% (active)	100% (active)	91% (active)	98% (active)	99% (active)	91.8% (active)
C=CCC1(OC(C)=O)CC2C(=O)C(=O)C(C1)N2OC(=O)c1ccccc1 (configuration not stated)	20%	95% (active)	99% (active)	13%	96% (active)	99.1% (active)	22%	99% (active)	99.3% (active)	9%	94% (active)	98.3% (active)	-1%	93% (active)	98% (active)	10%	98% (active)	98.7% (active)
O=C(NNc1ccccc1)C(O)C(=O)C(O)C(O)C(O)CO (configuration not stated)	1%	27%	9.45%	-1%	8%	21.9%	9%	6%	61.8%	-2%	14%	-14.1%	8%	34%	80% (active)	5%	28%	75.2% (active)
COC(=O)c1nc(=S)[nH]c(C(=O)OC)c1C(=O)C(C)(C)C	6%	24%	-6.8%	4%	18%	-10.4%	11%	22%	-21.9%	5%	22%	45.6%	5%	26%	-25.2%	9%	20%	4.75%
CCCCOC(=O)c1ccc(S(=O)(=O)c2ccc(C(=O)OCCCC)cc2)cc1	3%	-6%	1.7%	3%	-3%	28.4%	5%	-18%	10%	5%	-11%	-13.1%	4%	-1%	77.7% (active)	2%	-3%	11.1%
COC(=O)C1(OC(=O)CCC(=O)O)C(=O)NC2=C1C(=O)c1ccccc1C2=O (configuration not stated)	1%	9%	75.8% (active)	2%	-58%	12%	2%	13%	47.8%	2%	6%	38.5%	-42%	16%	32.9%	1%	17%	47.2%
CN(C)CCSCCN1c2ccccc2Sc2ccc(Cl)cc21	-5%	99% (active)	57.5%	-2%	99% (active)	99.7% (active)	-16%	99% (active)	98.6% (active)	-8%	99% (active)	99% (active)	4%	99% (active)	99.2% (active)	5%	99% (active)	99.5% (active)
CCOC(=O)c1cc(Cl)nc2ccc(OC)cc12	-3%	-30%	0.05%	-3%	-30%	9.35%	-4%	-31%	20.3%	0%	-41%	40.9%	6%	-12%	49.4%	-2%	-25%	15.4%
Cc1nc(Nc2ccc(Cl)cc2)sc1C(=O)Nc1cccc2c(=O)[nH][nH]c(=O)c12	13%	13%	83% (active)	6%	6%	90.8% (active)	9%	9%	91% (active)	3%	3%	87.5% (active)	11%	11%	91.1% (active)	14%	14%	89.7% (active)
